Assay [1] has as its target T1, Tyrosine-protein phosphatase non-receptor type substrate 1 (Homo sapiens) + Leukocyte surface antigen CD47 (Homo sapiens) (UniProt P78324+Q08722). In words: CD47-SIRPalpha protein protein interaction - HTRF assay qHTS validation (AID 1347058; active = well fitted curve in the direction sought with a large enough effect in the signal ratio, not every such curve was filed as active; the % refers to the signal ratio; also: series mostly up to about 38 µM; 0% is about no effect). The procedure, abridged:
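Soluble extracellular domains (6His-CD47, Avi-tag-biotinylated SIRPalpha) in PBS pH 7.4 with 0.05% IGEPAL CA-630. Compounds were preincubated 30 min at RT with CD47 and anti-His-Eu, then SIRPalpha and SAV-XL665 were added. TR-FRET 665/615 ratio.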

Assay [2] deals with T1, Tyrosine-protein phosphatase non-receptor type substrate 1 (Homo sapiens) + Leukocyte surface antigen CD47 (Homo sapiens). In words: CD47-SIRPalpha protein protein interaction - Alpha assay qHTS validation (AID 1347059).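 Also: bead proximity luminescence from CD47 binding SIRPalpha after compound preincubation with SIRPalpha; % is scaled to controls: 0 for no effect and ±100 for the full control effect.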 The method in brief:
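SIRPalpha-biotin 25 nM + cpd, 30 min RT, dark; add CD47-His 12.5 nM, 30 min; add Ni-NTA/SAV beads 10 ug/mL, 30 min; AlphaScreen. Buffer PBS pH 7.4 + 0.05% IGEPAL CA-630. Non-biotinylated SIRPalpha as control inhibitor.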
Background: qHTS replaces the single test concentration by a dilution series.

The target of assay [3] is Parathyroid hormone/parathyroid hormone-related peptide receptor (Homo sapiens) (UniProt Q03431). In words: qHTS for PTHR1 Agonists: Optimization Screen against the NCGC LOPAC library (AID 1347079).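 Also: GloSensor cAMP luminescence in HEK-293 GP2 cells expressing human PTHR1 with IBMX; 0% is about no effect.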 The procedure, abridged: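 Signal increase flags agonism. GP2 cells, derived from HEK-293, express human PTHR1 and a GloSensor cAMP construct.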
Sequence of Parathyroid hormone/parathyroid hormone-related peptide receptor (Homo sapiens) (Q03431 whole entry, looked up): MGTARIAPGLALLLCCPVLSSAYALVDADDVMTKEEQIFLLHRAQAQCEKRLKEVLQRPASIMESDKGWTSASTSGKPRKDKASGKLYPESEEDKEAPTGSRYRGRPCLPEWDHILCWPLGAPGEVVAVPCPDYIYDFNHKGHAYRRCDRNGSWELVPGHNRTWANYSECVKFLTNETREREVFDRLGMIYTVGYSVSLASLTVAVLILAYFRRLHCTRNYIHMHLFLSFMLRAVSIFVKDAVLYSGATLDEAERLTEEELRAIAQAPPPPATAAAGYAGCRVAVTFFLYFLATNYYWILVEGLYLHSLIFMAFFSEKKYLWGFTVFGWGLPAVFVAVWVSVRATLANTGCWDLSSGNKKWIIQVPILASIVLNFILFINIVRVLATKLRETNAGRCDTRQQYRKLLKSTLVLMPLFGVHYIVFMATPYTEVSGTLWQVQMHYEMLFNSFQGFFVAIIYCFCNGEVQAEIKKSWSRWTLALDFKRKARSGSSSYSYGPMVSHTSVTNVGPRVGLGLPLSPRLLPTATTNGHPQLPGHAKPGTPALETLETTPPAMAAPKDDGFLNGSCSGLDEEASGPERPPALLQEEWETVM
Assay [4] is described as follows: qHTS of pediatric cancer cell lines to identify multiple opportunities for drug repurposing: Primary screen for DAOY cells (AID 1347090).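 Also: series mostly up to about 46 µM; plate controls were DMSO for no effect and bortezomib for full effect; nearly all actives have a fitted effect of over 55% in size.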 The method in brief: (§1)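 Viability measured as metabolically active cells via CellTiter-Glo luminescence following 48 hours of compound exposure, 11-point dilutions in confirmatory testing. 500-1,000 cells/well plated 5 hours before dosing; controls were DMSO and 2.3 µM bortezomib.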

Assay [5] is described as follows: qHTS of pediatric cancer cell lines to identify multiple opportunities for drug repurposing: Primary screen for SJ-GBM2 cells (AID 1347091).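 Also: plate controls were DMSO neutral control for no effect and bortezomib for full effect.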 The method in brief:
as §1

Assay [6] in a line: qHTS of pediatric cancer cell lines to identify multiple opportunities for drug repurposing: Primary screen for A673 cells (AID 1347092). Also: nearly all actives have a fitted effect of over 45% in size. Also: potency is read from the fitted curve at half-maximal effect. As to activity change, negative = cytotoxic: % is scaled to controls: 0 for no effect and ±100 for the full control effect. The procedure, abridged:
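A673 cells (500-1,000 cells/well in growth media) were pre-incubated 5 h at 37 degrees C, then exposed to compounds for 48 h. Viability was read as CellTiter-Glo luminescence; concentration-response curves came directly from the primary screen.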

A short description of assay [7]: qHTS of pediatric cancer cell lines to identify multiple opportunities for drug repurposing: Primary screen for SK-N-MC cells (AID 1347093). Also: potency is read from the fitted curve at half-maximal effect.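 As to activity change, negative = cytotoxic: series mostly up to about 46 µM; plate controls were DMSO neutral control for no effect and bortezomib for full effect.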 The method in brief:
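Metabolically active cells were quantified by ATP-dependent luminescence (CellTiter-Glo, 15 min at room temperature) following 48 h treatment. Cells had been plated at 500-1,000 per well and settled for 5 h beforehand.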

A short description of assay [8]: qHTS of pediatric cancer cell lines to identify multiple opportunities for drug repurposing: Primary screen for BT-37 cells (AID 1347094).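 Also: series mostly up to about 57 µM; plate controls were DMSO for no effect and bortezomib for full effect.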 The procedure, abridged:
(§2)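 Quantitative HTS format: each compound titrated (MIPE 11 points from 0.78 nM, NPC 8 points from 0.59 nM) onto cells plated 5 hours earlier. After 48 h at 37 degrees C, CellTiter-Glo luminescence was recorded.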

Assay [9] in a line: qHTS of pediatric cancer cell lines to identify multiple opportunities for drug repurposing: Primary screen for NB-EBc1 cells (AID 1347095).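 Also: plate controls were DMSO neutral control for no effect and bortezomib for full effect.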 The procedure, abridged: as §2
Assay [10] can be described thus: qHTS of pediatric cancer cell lines to identify multiple opportunities for drug repurposing: Primary screen for TC32 cells (AID 1347089). Also: % is scaled to controls: 0 for no effect and ±100 for the full control effect; nearly all actives have a fitted effect of over 60% in size. The method in brief: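 Luminescent CellTiter-Glo read-out of metabolically active TC32 cells after 48 h compound exposure. Primary: MIPE 11-point, 0.78 nM–46 µM; NPC 8-point, 0.59 nM–46 µM. Confirmatory: 11-point dilutions.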

Unmarked numbers belong to inactive results. Records with an inconclusive call do not appear. Activity calls are given as the source filed them. Unless noted, calls follow the shape of the dose curve; as a rule, active = well fitted curve in the direction sought with a large enough effect; inconclusive = small, poorly fitted or top-dose-only effect, or another doubt; inactive = no such curve, though single readings can be large; an effect the other way counts as inactive or inconclusive.

T1 sequence (P78324 whole entry, looked up, the tested form may be a part): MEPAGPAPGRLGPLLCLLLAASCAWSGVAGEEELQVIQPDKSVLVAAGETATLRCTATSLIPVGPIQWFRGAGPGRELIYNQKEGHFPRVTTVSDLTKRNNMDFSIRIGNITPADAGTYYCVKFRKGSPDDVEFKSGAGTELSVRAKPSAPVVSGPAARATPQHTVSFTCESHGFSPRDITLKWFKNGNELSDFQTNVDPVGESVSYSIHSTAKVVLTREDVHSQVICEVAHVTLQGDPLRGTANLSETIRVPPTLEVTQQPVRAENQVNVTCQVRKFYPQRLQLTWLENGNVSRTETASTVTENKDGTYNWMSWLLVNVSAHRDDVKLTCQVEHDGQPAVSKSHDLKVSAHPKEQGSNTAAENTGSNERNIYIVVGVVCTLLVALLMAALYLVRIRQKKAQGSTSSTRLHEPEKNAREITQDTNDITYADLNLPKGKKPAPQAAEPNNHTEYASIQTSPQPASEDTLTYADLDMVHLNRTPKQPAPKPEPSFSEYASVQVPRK
T1 sequence (Q08722 whole entry, looked up, the tested form may be a part): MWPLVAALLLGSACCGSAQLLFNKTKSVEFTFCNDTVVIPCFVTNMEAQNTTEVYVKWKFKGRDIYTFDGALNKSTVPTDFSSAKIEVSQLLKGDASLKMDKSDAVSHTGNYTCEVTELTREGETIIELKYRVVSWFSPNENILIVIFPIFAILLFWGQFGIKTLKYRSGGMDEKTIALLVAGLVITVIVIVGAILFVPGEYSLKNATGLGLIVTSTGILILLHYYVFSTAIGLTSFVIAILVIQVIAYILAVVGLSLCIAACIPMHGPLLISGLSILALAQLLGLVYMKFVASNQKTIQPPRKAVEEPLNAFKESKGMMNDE

For the molecule `CCn1ccnc1CC1COc2ccccc2O1` (stereo unspecified), the outcome in assay [1] and in [3] was inactive. Further, the Potency result in [2], in assay [4], in assay [5], in [6], in assay [7] and in [8] was “inactive” in each case. The Potency result in assay [9] was “inactive”.

As for `NC1=NCC2c3ccccc3Cc3ccccc3N12` (stereo unspecified), the result in assay [1] and in assay [3] was inactive. Besides, the Potency entry in [2], in assay [10], in assay [4], in assay [5], in assay [6] and in assay [8] was “inactive” throughout. Besides, the Potency result in assay [9] was “inactive”.

On to `OCCN1CCN(CCCN2c3ccccc3C=Cc3ccccc32)CC1`, for which the outcome in assay [1] and in assay [3] was inactive. The Potency result in assay [2], in assay [4], in assay [5], in [6], in assay [7] and in assay [8] was “inactive” in each case. The Potency result in assay [9] was “inactive”.

Regarding `CN1CCN(C2=Nc3ccccc3Oc3ccc(Cl)cc32)CC1`, the outcome in [1] and in [3] was inactive. Moreover, the Potency entry in assay [2], in assay [4], in assay [5], in [6], in [7] and in assay [9] was “inactive” in each case.

For `CCCCCCCC/C=C\CCCCCCCC(=O)NCc1ccc(O)c(OC)c1`, the outcome in assay [1] and in assay [3] was inactive. Moreover, the Potency result in [2], in assay [10], in [4] and in [8] was “inactive” each time. The Potency in [6] is 2.66 µM (active).

In the case of `CN(C)CCN(Cc1cccs1)c1ccccn1`, the result in [1] and in assay [3] was inactive. Also, the Potency result in assay [2], in [4], in assay [5], in [6], in assay [7] and in [8] was “inactive” throughout. Also, the Potency entry in assay [9] was “inactive”.

In the case of `Cc1nc2c([nH]1)c(=O)n(C)c(=O)n2Cc1ccco1`, the outcome in [1] and in [3] was inactive. For the same molecule, the Potency entry in assay [2], in [4], in [5], in assay [6], in assay [8] and in assay [9] was “inactive” each time.

Take `C[C@]12CC[C@@H]3c4ccc(O)cc4C[C@@H](CCCCCCCCCS(=O)CCCC(F)(F)C(F)(F)F)[C@H]3[C@@H]1CC[C@@H]2O` (stereo partly specified): the outcome in assay [1] and in assay [3] was inactive. Further, the Potency result in [2], in [10], in assay [4], in assay [6], in assay [8] and in assay [9] was “inactive” throughout. Also, in assay [7], the Potency was 9.44 µM (active).

As to `COC(=O)[C@@H](N)Cc1ccc(O)c(O)c1`, the result in assay [1] and in [3] was inactive. Moreover, the Potency result in assay [2], in [10], in assay [4], in [5], in assay [6] and in assay [8] was “inactive” in each case. Further, the Potency result in assay [9] was “inactive”.

Consider `CNCCCN1c2ccccc2CCc2ccccc21`, for which the result in assay [1] and in assay [3] was inactive. The Potency result in assay [10] and in assay [4] was “inactive” in each case.

`CCN1CCC[C@H]1CNC(=O)c1c(O)c(Cl)cc(Cl)c1OC`: the outcome in assay [1] and in [3] was inactive. Further, the Potency entry in assay [4], in assay [5], in [6], in [7], in [8] and in assay [9] was “inactive” in each case.

On to `CCN(CC)CCNC(=O)c1ccc(NC(C)=O)cc1`, for which the result in [1] and in assay [3] was inactive. Further, the Potency result in [10], in assay [4], in assay [5], in [6], in assay [7] and in assay [8] was “inactive” throughout. Besides, the Potency result in assay [9] is “inactive”.

For the molecule `Fc1ccc(C(c2ccc(F)cc2)N2CCN(C/C=C/c3ccccc3)CC2)cc1`, the outcome in [1] and in assay [3] was inactive. Further, the Potency entry in [10] and in [4] was “inactive” throughout.

As to `CCCNC(C)C(=O)Nc1ccccc1C` (stereo unspecified), the result in [1] and in assay [3] was inactive. Further, the Potency result in assay [4], in [5], in [6], in [7], in assay [8] and in assay [9] was “inactive” throughout.

Regarding `FC(F)(F)c1ccccc1-n1ccnc1`, the outcome in assay [1] and in [3] was inactive. Also, the Potency result in [4], in assay [5], in assay [6], in [7], in [8] and in [9] was “inactive” in each case.

`CCCN(CCC)C(=O)C(CCC(=O)O)NC(=O)c1ccccc1` (stereo unspecified): the result in assay [1] and in [3] was inactive. Besides, the Potency result in [10], in assay [4], in assay [5], in assay [6], in assay [7] and in [8] was “inactive” throughout. Further, the Potency entry in assay [9] was “inactive”.

Consider `O=C(O)CN(CCOCCOCCN(CC(=O)O)CC(=O)O)CC(=O)O`, for which the result in assay [1] and in assay [3] was inactive. Besides, the activity change, negative = cytotoxic in assay [10] is 12.3% [at 0.594 µM]; in [4] it was 12.8% [at 0.597 µM]; in [5], 26.6% [at 0.597 µM]; in assay [6], 8.27% [at 0.597 µM]; in [7], 0.435% [at 0.597 µM]; in [8] it was 13% [at 0.745 µM]. Moreover, the activity change, negative = cytotoxic in assay [9] is 21.8% [at 0.597 µM].

Take `CCNC(=O)N1CCN(CCCC(c2ccc(F)cc2)c2ccc(F)cc2)CC1`: the result in assay [1] and in assay [3] was inactive. For the same molecule, the Potency entry in assay [5], in assay [6] and in assay [9] was “inactive” each time.

Values taken from PubChem BioAssay (NCATS).
